In the OligoGym collection:

What follows are sequences tested against NLRP9 (assay: pooled miR-30 sensor sort-seq; sequence = guide strand). Settings: shRNA.
Further: reference of the scale not given here.

| Sequence | sensor-assay potency score (higher = more potent) |
| --- | --- |
| TTTCACACAAGTACAGACCAAC | -0.447 |
| TCTATAGACACATTCTAGCATC | -0.783 |
| TTGTATTCCTCGTCAATCCAAG | -0.958 |
| TTTTTTTGCAACAAACTGCTCA | 0.0842 |
| TATTGCTAGAACACTTAGGGAG | 0.102 |
| TAAATGTTGACAATGCTTCAGG | 0.0203 |
| TTGTTGGTAATGAACATTGAGC | -1.13 |
| TTGTTTAACGTACTTGTGCTTC | -0.694 |
| TTTACAAACAGGCTGAGCCAGC | -0.948 |
| TTGACTTAAACTTTCAAGGCAT | 0.797 |
| TTCTGTGTCAGAAGTATCCGGA | 0.451 |
| TTGGTAATGAACATTGAGCAAA | -1.26 |

These sequences were tested against NMD3 in the same assay as above. Settings: shRNA.

| Sequence | sensor-assay potency score (higher = more potent) |
| --- | --- |
| TACTTAACAAGTCTGATCTTGC | 0.186 |
| TTAGCCATTATCTTCATGCTGG | 0.243 |
| TTTATATCTTGGACTATGCTGC | 0.0732 |
| TTGATATCATTCCAGCACCTGC | -1.29 |
| TTGAAGGATAGCACCATTCATC | -0.92 |
| TTAACTTTAAGTCTCTTAGAAT | -1.22 |
| TTAACAAGTCTGATCTTGCTTA | 0.213 |
| TCGAATACACACACAAATCTGG | -0.268 |
| TTCACTAAAATAATCAACGTAA | -0.261 |
| TTTTTGAGCTTTTACATCCAGA | -0.415 |
| TATCTTGAGAGATCAGTCTTTG | -0.699 |
| TTGATTAATACCACATCTGGAA | -0.0213 |

The sequences below were run against NMNAT2 in the same assay as above. Settings: shRNA.

| Sequence | sensor-assay potency score (higher = more potent) |
| --- | --- |
| TAAAGAACATTGTCTTTGCTTT | -0.457 |
| TTTCCTTTGTTTCATTTCCTGG | -0.769 |
| TTGGTGATGGGATTGAAGCTGC | -0.365 |
| TTTGCTTTCAGGTCCCACCTGG | 0.293 |
| TAACAGACTTTCTGGATGCTGC | -0.475 |
| TTTATTTCTAAAGGAAACCTAA | -0.873 |
| TCCAGCAATAGCATCATCCTGA | -0.521 |
| TAGAAATCTACTTCTATGGCAC | 0.539 |
| TTCTGTTAAATCAAGTTCCTTT | 0.0856 |
| TAGTCAAACACTGATACCCCAA | -0.77 |
| TAAAAGTATCCTAATACTCAGG | -0.84 |
| TTATATTAAATAGGAAACCTGT | -0.594 |
